The record followed here is PubChem BioAssay (Tox21).

Unmarked numbers belong to inactive results. Inconclusive results are not listed. Activity calls are given as the source filed them. Unless noted, calls come from the whole dose curve; as a rule, active = well fitted curve in the direction sought with a large enough effect in the repeat runs; inconclusive = weak or mixed curves; inactive = no such curve, though single readings can be large; an effect the other way counts as inactive or inconclusive.

A short description of experiment [1]: qHTS assay to identify small molecule agonists of the hypoxia (HIF-1) signaling pathway - cell viability counter screen (AID 1224844; calls by dose curve; note: nearly all actives have a fitted effect of over 50% in size). In a few lines:
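Same wells as the HIF-1 reporter screen; ME-180 cells carrying HRE-bla, 17 hr treatment at 37C; CellTiter-Glo luminescence read after 30 min at room temperature.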
(In qHTS, concentration-response curves come from the screen itself.)

The nature of experiment [2]: qHTS assay to identify small molecule agonists of H2AX (AID 1224845; active = well fitted activation curve with a large enough effect in the signal ratio in the repeat runs, not every such curve was filed as active; the % refers to the signal ratio). In outline:
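Wild-type CHO-K1 cells, plated overnight, exposed 3hr at 37C to 15 concentrations (0.76% DMSO final). Lysed, then HTRF anti-pH2AX (S139) cryptate and anti-H2AX-d2 antibodies, 24 hr room temperature; 665/620 nm emission read.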

Experiment [3] is described as follows: qHTS assay to identify small molecule agonists of the hypoxia (HIF-1) signaling pathway (AID 1224846; active = well fitted activation curve with a large enough effect in the signal ratio in the repeat runs, not every such curve was filed as active; the % refers to the signal ratio). In a few lines:
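In ME-180 cells bearing an HRE-bla construct, 17 h treatment with DMSO-dissolved compounds at 37C was followed by CCF4-AM loading to quantify reporter induction.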

Experiment [4] in a line: qHTS assay to identify small molecule agonists of H2AX - cell viability counter screen (AID 1224847; calls by dose curve; note: top concentration of the series differs between compounds; nearly all actives have a fitted effect of over 30% in size). In a few lines: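 Cells plated first: CHO-K1, 1000 per well in 10% FBS medium, incubated overnight at 37C. Then 15-point compound titration added (final DMSO 0.76%) for 3 hr. Finally CellTiter-Glo added and luminescence read.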
Experiment [5] is described as follows: qHTS RealTime-Glo MT Cell Viability Assay in HepG2 cells - 24 hour (AID 1224867). Note: nearly all actives have a fitted effect of over 50% in size. In a few lines: (§1)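 qHTS, HepG2, 600 cells/well, RealTime-Glo (NanoLuc + prosubstrate) added with cells; 5 h preincubation; DMSO compound addition; 37 C; luminescence at 0/8/16/24/32/40 h.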
A short description of experiment [6]: qHTS RealTime-Glo MT Cell Viability Assay in HEK293 cells - 32 hour (AID 1224868). Note: nearly all actives have a fitted effect of over 50% in size. Note: potency is the fitted concentration of half-maximal effect. In a few lines: (§2)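 Assay medium contained NanoLuc luciferase plus cell-permeant prosubstrate, added with HEK293 cells at 600 cells/well. After 5 h at 37 C/5% CO2 compounds were added; plates stayed at 37 C for 40 h with serial luminescence reads.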
Experiment [7] in a line: A CellTox Green Cytotoxicity Assay to monitor cytotoxicity in HEK293 cells - 0 hour (AID 1224869). Note: nearly all actives have a fitted effect of over 50% in size. In outline:
(§3)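 Homogeneous no-lysis format: HEK293 cell suspension mixed with CellTox Green reagent, seeded, incubated 5 h at 37 C/5% CO2, then dosed by pintool with compound in DMSO.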

Experiment [8] is described as follows: qHTS RealTime-Glo MT Cell Viability Assay in HepG2 cells - 40 hour (AID 1224870). Note: nearly all actives have a fitted effect of over 50% in size. In a few lines:
(§4)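 HepG2 cells (600/well) mixed with RealTime-Glo MT reagent, settled 5 h at 37 C/5% CO2 before compound addition. Nonlytic NanoLuc luminescence from viable-cell prosubstrate reduction read repeatedly during 40 h treatment at 37 C.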

A short description of experiment [9]: A CellTox Green Cytotoxicity Assay to monitor cytotoxicity in HEK293 cells - 40 hour (AID 1224871). Note: nearly all actives have a fitted effect of over 45% in size. In a few lines:
as §3

A short description of experiment [10]: qHTS RealTime-Glo MT Cell Viability Assay in HEK293 cells - 16 hour (AID 1224872). In a few lines:
as §2

The nature of experiment [11]: qHTS RealTime-Glo MT Cell Viability Assay in HepG2 cells - 8 hour (AID 1224873). Note: nearly all actives have a fitted effect of over 55% in size. In outline:
as §4

The nature of experiment [12]: qHTS RealTime-Glo MT Cell Viability Assay in HEK293 cells - 40 hour (AID 1224874). Note: nearly all actives have a fitted effect of over 50% in size. Note: potency is the fitted concentration of half-maximal effect. To be noted: RealTime-Glo luminescence; max response: hits give low values. In a few lines: (§5)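 Measured as luminescence from the same continuously cultured HEK293 wells at successive time points (0, 8, 16, 24, 32, 40 h) after compound addition. Reagent present from seeding; dosing at 5 h; incubation 37 C.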

The nature of experiment [13]: A CellTox Green Cytotoxicity Assay to monitor cytotoxicity in HepG2 cells - 16 hour (AID 1224876). Note: nearly all actives have a fitted effect of over 45% in size. In a few lines: (§6)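 Fluorescent DNA-binding dye, 600 HepG2 cells/well, 5 h preincubation then compound in DMSO; same plates read at 0–40 h, 37 C.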
Experiment [14] can be described thus: qHTS RealTime-Glo MT Cell Viability Assay in HepG2 cells - 32 hour (AID 1224877). Note: nearly all actives have a fitted effect of over 55% in size. In a few lines: as §1
Experiment [15] is described as follows: A CellTox Green Cytotoxicity Assay to monitor cytotoxicity in HepG2 cells - 24 hour (AID 1224878). Note: nearly all actives have a fitted effect of over 45% in size. In a few lines: as §6
The nature of experiment [16]: A CellTox Green Cytotoxicity Assay to monitor cytotoxicity in HepG2 cells - 40 hour (AID 1224879). Note: nearly all actives have a fitted effect of over 40% in size. In outline:
as §6

Experiment [17] can be described thus: qHTS RealTime-Glo MT Cell Viability Assay in HEK293 cells - 0 hour (AID 1224880). Note: nearly all actives have a fitted effect of over 45% in size. Note: potency is the fitted concentration of half-maximal effect. In a few lines: as §5
Experiment [18] can be described thus: A CellTox Green Cytotoxicity Assay to monitor cytotoxicity in HEK293 cells - 24 hour (AID 1224875). In a few lines:
as §3
% is set by controls: 0 for no effect and ±100 for the full control effect.

As to `Cc1ccccc1S(=O)(=O)O`, the Potency result in experiment [1], in experiment [2], in [3], in experiment [4], in [5] and in experiment [6] was “inactive” throughout. Further, the Potency result in experiment [7], in experiment [8], in experiment [9], in experiment [10], in [11] and in [13] was “inactive” each time. The Potency result in experiment [14], in experiment [15], in experiment [16] and in experiment [17] was “inactive” in each case. The max response in experiment [12] is 3.84%.
For `CCCCc1nc2cccnc2n1Cc1ccc(-c2ccccc2-c2nnn[nH]2)cc1`, the Potency entry in experiment [1], in [2], in experiment [3], in [4], in [5] and in [8] was “inactive” each time. In addition, the Potency result in [18], in experiment [13], in [14], in [15] and in experiment [16] was “inactive” throughout. Besides, in [17], the Potency was 21.9 µM (active).
Regarding `CCOC(=O)C(F)(F)F`, the Potency result in experiment [1], in [2], in experiment [3], in experiment [4], in experiment [5] and in experiment [6] was “inactive” in each case. Moreover, the Potency entry in [7], in [8], in experiment [9], in [10], in experiment [11] and in [18] was “inactive” throughout. Moreover, the Potency result in [13], in experiment [14], in experiment [15], in experiment [16] and in experiment [17] was “inactive” throughout. In experiment [12], the max response is 6.21%.
Turning to `CN(C)c1ccc(CCO)cc1`, the Potency result in experiment [1], in experiment [2], in [3], in experiment [4], in [5] and in experiment [7] was “inactive” in each case. Besides, the Potency entry in experiment [8], in [9], in experiment [18], in [13], in experiment [14] and in [15] was “inactive” throughout. Besides, the Potency result in experiment [16] and in experiment [17] was “inactive” each time. The Potency is 30.7 µM (active) in experiment [6] and 34.5 µM (active) in [12].
As for `CC1(c2ccccc2)OC(C(=O)O)=CC1=O` (stereo unspecified), the Potency entry in experiment [1], in [2], in experiment [3], in experiment [4], in [5] and in experiment [6] was “inactive” throughout. Further, the Potency entry in [7], in [8], in [10], in [11], in [14] and in [15] was “inactive” in each case. The Potency entry in experiment [16] and in [17] was “inactive” each time. In experiment [12], the max response is 2.42%.
For `CCO[Si](CCCCl)(OCC)OCC`, the Potency entry in [1], in experiment [2], in experiment [3], in experiment [4], in experiment [5] and in experiment [6] was “inactive” throughout. For the same compound, the Potency entry in [8], in experiment [9], in experiment [10], in experiment [11], in experiment [18] and in experiment [13] was “inactive” in each case. The Potency result in experiment [14], in experiment [15] and in experiment [16] was “inactive” in each case. Further, the max response in experiment [12] is 0.203%.
With `O=[N+]([O-])c1ccc2[nH]ncc2c1`, the Potency result in experiment [1], in experiment [2], in [3], in experiment [4], in [5] and in experiment [6] was “inactive” in each case. The Potency entry in [7], in experiment [8], in [9], in [10], in experiment [11] and in experiment [18] was “inactive” throughout. The Potency entry in experiment [13], in experiment [14], in experiment [15], in experiment [16] and in experiment [17] was “inactive” each time. For the same compound, in [12], the max response was -13.3%.
Take `CC(=O)NO`: the Potency entry in [1], in [2], in experiment [3], in [4], in experiment [5] and in experiment [6] was “inactive” each time. In addition, the Potency entry in experiment [7], in [8], in [9], in [10], in experiment [11] and in experiment [18] was “inactive” in each case. In addition, the Potency entry in [13], in experiment [14], in experiment [15], in [16] and in [17] was “inactive” throughout. In experiment [12], the max response is 2.23%.
Regarding `CC1CCC(=O)C1=O` (stereo unspecified), the Potency result in experiment [1], in experiment [2], in [3], in experiment [4], in experiment [5] and in [6] was “inactive” each time. For the same compound, the Potency result in [8], in experiment [10], in experiment [11], in experiment [18], in experiment [13] and in experiment [14] was “inactive” in each case. Also, the Potency result in experiment [15], in [16] and in experiment [17] was “inactive” throughout. In addition, the max response in [12] was 3.01%.
In the case of `CN(C)CCN(Cc1ccsc1)c1ccccn1`, the Potency entry in experiment [1], in experiment [2], in [3], in experiment [4], in experiment [5] and in experiment [6] was “inactive” each time. Besides, the Potency result in experiment [7], in [8], in [9], in experiment [10], in [11] and in [18] was “inactive” in each case. Further, the Potency entry in experiment [13], in experiment [14], in experiment [15], in experiment [16] and in [17] was “inactive” each time. In experiment [12], the max response is 1.6%.
Take `CC/C=C\CCOC(=O)CC`: the Potency entry in experiment [1], in [2], in experiment [3], in experiment [4], in experiment [5] and in experiment [6] was “inactive” in each case. Besides, the Potency result in experiment [7], in experiment [8], in experiment [9], in experiment [10], in [11] and in experiment [18] was “inactive” each time. The Potency entry in experiment [13], in experiment [14], in [15], in [16] and in experiment [17] was “inactive” in each case. In addition, in experiment [12], the max response was 0.388%.
`C/C=C/C=C/CO`: the Potency result in experiment [1], in [2], in [3], in experiment [4], in experiment [5] and in [7] was “inactive” throughout. In addition, the Potency result in experiment [8], in experiment [10], in [11], in [18], in experiment [13] and in experiment [14] was “inactive” throughout. In addition, the Potency entry in [15], in experiment [16] and in experiment [17] was “inactive” in each case.
For `O=CC1CC=CCC1` (stereo unspecified), the Potency result in [1], in experiment [2], in [3], in [4], in [5] and in experiment [6] was “inactive” in each case. Also, the Potency result in [7], in experiment [8], in [9], in [10], in [11] and in experiment [18] was “inactive” each time. Also, the Potency result in experiment [13], in experiment [14], in [15] and in experiment [16] was “inactive” in each case. Further, the max response in experiment [12] is 10.8%.
Take `CCCCO`: the Potency entry in experiment [1], in experiment [2], in experiment [3], in experiment [4], in experiment [6] and in [7] was “inactive” in each case. For the same compound, the Potency result in experiment [8], in experiment [9], in experiment [10], in experiment [11], in experiment [18] and in experiment [13] was “inactive” throughout. In addition, the Potency entry in [14], in [15], in experiment [16] and in experiment [17] was “inactive” throughout. Further, the max response in experiment [12] was 1.62%.
